This excerpt belongs to a sample that is enriched for hits.
TDP1 cell noCPT: qHTS for Inhibitors of human tyrosyl-DNA phosphodiesterase 1 (TDP1): qHTS in cells in absence of CPT; Potency, µM (doses to about 46.2 µM), for inactives: at the highest dose activity change, negative = growth inhibition, hits mostly inhibitors; 15% of 420,000 active; DT40 Tdp1-/- hTDP1 cells, no CPT, ATP luminescence, 48 h; note: potency is the fitted concentration of half-maximal effect; nearly all actives have a fitted effect of over 55% in size
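Compound effects on proliferation are scored in DT40 Tdp1-/-;hTDP1 cells in the absence of CPT. ATP levels (CellTiter-Glo luminescence) are recorded after a ≥48 hr, 37 °C incubation.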
HT1080 IDH1KD tx: HT-1080 IDH1 knockdown cell toxicity (counter line). HT-1080 IDH1 knockdown viability, ATP luminescence, 48 h. Potency, µM (highest dose often 46.1 µM), without a hit: at the top dose activity, negative = toxicity, hits mostly cytotoxic. 2% of 360,000 active. AID 686971;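 note: potency is the fitted concentration of half-maximal effect; 0% = DMSO wells and -100% = cell-free medium wells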
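Knockdown cells (IDH1KD HT-1080) received compounds 2 h after plating at 750 cells/well and were kept 48 h at 37 °C in 5% FBS RPMI. A CellTiter-Glo luminescence read gave % activity for curve fitting.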
DT40 TDP1 CPT: growth inhibition of DT40 Tdp1-/-;hTDP1 cells with camptothecin (screen for TDP1 inhibitors); chicken DT40 Tdp1-/-;hTDP1 cells + 20 nM CPT, ATP luminescence, 48 h; Potency, µM (highest dose often 46.2 µM), for inactives: at the highest dose activity change, negative = growth inhibition, hits mostly inhibitors; 12% of 420,000 active; note: potency is the fitted concentration of half-maximal effect; nearly all actives have a fitted effect of over 55% in size
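Cell growth measured by CellTiter-Glo luminescence after a minimum 48 h, 37 C compound exposure with 20 nM CPT in Tdp1-knockout DT40 cells stably expressing hTDP1, seeded 400/well; qHTS titration format.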
12-LOX inh: inhibitors of human 12S-lipoxygenase ALOX12; P18054; AID 1671190; Potency, µM (titrated, usually from 108 µM), inactives show at the top dose activity change, negative = inhibition, actives largely listed as inhibitors; 1.1% of 580,000 active; purified 12hLO, xylenol orange hydroperoxide absorbance; note: potency is the fitted concentration of half-maximal effect
Target sequence (P18054 whole entry, looked up): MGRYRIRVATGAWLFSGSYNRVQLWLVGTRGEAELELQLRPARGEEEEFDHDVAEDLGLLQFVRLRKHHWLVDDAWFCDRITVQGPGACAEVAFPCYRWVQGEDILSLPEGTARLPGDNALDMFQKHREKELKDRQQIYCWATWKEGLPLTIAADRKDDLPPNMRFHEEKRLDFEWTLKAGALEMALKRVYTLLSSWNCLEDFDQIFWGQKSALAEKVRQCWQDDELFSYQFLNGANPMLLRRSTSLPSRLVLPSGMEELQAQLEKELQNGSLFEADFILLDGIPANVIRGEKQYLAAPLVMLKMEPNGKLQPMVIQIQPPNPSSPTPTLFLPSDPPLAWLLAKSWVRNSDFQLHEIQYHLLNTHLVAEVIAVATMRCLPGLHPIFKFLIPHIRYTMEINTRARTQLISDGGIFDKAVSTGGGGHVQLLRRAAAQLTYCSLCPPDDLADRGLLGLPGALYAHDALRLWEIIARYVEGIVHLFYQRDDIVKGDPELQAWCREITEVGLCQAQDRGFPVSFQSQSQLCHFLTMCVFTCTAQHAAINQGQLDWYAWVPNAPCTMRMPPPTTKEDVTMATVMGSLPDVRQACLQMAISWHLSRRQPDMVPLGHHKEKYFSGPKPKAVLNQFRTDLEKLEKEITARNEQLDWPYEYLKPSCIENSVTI
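Purified human 12hLO at 150 nM in 25 mM Hepes, 0.01% Triton X-100, pH 7.0, preincubated 15 min at room temperature with compound. Reaction started with 40 uM arachidonic acid, 30 min at room temperature. Hydroperoxide measured by Fe-xylenol orange, 573/405 nm absorbance ratio.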
IL1B secr inh: inflammasome signaling inhibition, IL-1 beta readout. THP-1 LPS/ATP IL-1B secretion, AlphaLISA, 16 h; active compounds read low. activity change, % at 57.5 µM. 4.7% of 360,000 active. AID 743279; in the data active = activity change below about -50%; inconclusive = mostly about -30% to -49%
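Secreted IL-1B measured by AlphaLISA bead assay after 16 h compound exposure of THP-1 cells; compounds (final up to 57.5 uM) added 1 h before LPS (250 ng/mL) and ATP (1.25 mM) stimulation; lower signal means less secretion.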
HT1080-NT tox: kills 2HG-producing HT-1080-NT fibrosarcoma cells | HT-1080-NT fibrosarcoma viability, CellTiter-Glo ATP luminescence, 48 h | Potency, µM (series often up to 46.1 µM), for the others: top-dose activity, negative = less viability, usual class: cytotoxic | 1.6% of 360,000 active;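 note: NT is the 2HG producing partner of a matched IDH1 knockdown line; potency is the fitted concentration of half-maximal effect; 0% = DMSO-treated cells and -100% = media-only wells without cells; nearly all actives have a fitted effect of over 55% in size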
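Compounds were tested in concentration-response format on HT-1080-NT cells for 48 hours at 37 degrees C. Cell viability came from CellTiter-Glo luminescence; curves were classified by r2, response magnitude and activity.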
Active calls of the source: *; [ ] = dose if it differs, or a comment. Unless noted, calls come from the whole dose curve; as a rule, active = well fitted curve in the direction sought with a large enough effect; inconclusive = small, poorly fitted or top-dose-only effect, or another doubt; inactive = no such curve, though single readings can be large; an effect the other way counts as inactive or inconclusive. Unless noted, % is set by controls: 0 for no effect and ±100 for the full control effect.

Results for FC(F)(F)c1cccc(-c2cncc(N3CCN(CCN4CCCC4)CC3)n2)c1 ?
TDP1 cell noCPT: 16µM*; HT1080 IDH1KD tx: inconclusive; DT40 TDP1 CPT: 23µM*; 12-LOX inh: -25%; IL1B secr inh: -26; HT1080-NT tox: inconclusive

How did CCN1CCN(C(=O)c2ccccc2N(Cc2ccccc2)S(=O)(=O)c2ccc(C)cc2)CC1 do in these assays?
TDP1 cell noCPT: 16µM*; HT1080 IDH1KD tx: -11%; DT40 TDP1 CPT: inconclusive; 12-LOX inh: 0%; IL1B secr inh: -68*; HT1080-NT tox: -17%

How did CCOc1ccccc1NC(=O)c1sc2nc(-c3ccc(OC)cc3)ccc2c1N do in these assays?
TDP1 cell noCPT: 13µM*; DT40 TDP1 CPT: 21µM*; 12-LOX inh: -18%

How did CNC(=S)Nc1ccc(-c2nc3ccc(C)cc3s2)cc1 do in these assays?
TDP1 cell noCPT: inconclusive; HT1080 IDH1KD tx: 2%; DT40 TDP1 CPT: 2%; 12-LOX inh: inconclusive; IL1B secr inh: inconclusive; HT1080-NT tox: inconclusive

Results for O=C(Cc1cccs1)N/N=C/C(Br)=C/c1ccccc1 ?
TDP1 cell noCPT: inconclusive; HT1080 IDH1KD tx: inconclusive; DT40 TDP1 CPT: inconclusive; 12-LOX inh: 19%; IL1B secr inh: -7; HT1080-NT tox: inconclusive

Results for Cc1cc(=O)[nH]c2c1cnn2Cc1ccccc1 ?
TDP1 cell noCPT: -7%; HT1080 IDH1KD tx: -3%[9.24 µM]; DT40 TDP1 CPT: inconclusive; 12-LOX inh: -10%; IL1B secr inh: 23; HT1080-NT tox: -5%

How did COc1ccc(CNC(=O)c2ccc(NC(=O)N3CCCCc4ccccc43)cc2)cc1 do in these assays?
TDP1 cell noCPT: 18µM*; DT40 TDP1 CPT: inconclusive; 12-LOX inh: -21%

How did COC(=O)c1ccc(CN2CCC(Oc3ccc(C(=O)N4CCCCC4)cc3)CC2)cc1 do in these assays?
TDP1 cell noCPT: inconclusive; HT1080 IDH1KD tx: 0%; DT40 TDP1 CPT: inconclusive; 12-LOX inh: -7%; IL1B secr inh: 9; HT1080-NT tox: 4%

Results for Cc1cc(NCc2ccccc2)n2ncnc2n1 ?
TDP1 cell noCPT: 12µM*; HT1080 IDH1KD tx: 2%; DT40 TDP1 CPT: inconclusive; 12-LOX inh: 0%; IL1B secr inh: 23; HT1080-NT tox: 2%

Results for Fc1cccc(/C=N/Nc2nc3ccccc3[nH]2)c1 ?
TDP1 cell noCPT: inconclusive; HT1080 IDH1KD tx: inconclusive; DT40 TDP1 CPT: inconclusive; 12-LOX inh: -4%; IL1B secr inh: -91*; HT1080-NT tox: inconclusive

How did O=C(N/N=C/C=C/c1ccccc1)NC1CCCCC1 do in these assays?
TDP1 cell noCPT: 18µM*; HT1080 IDH1KD tx: -5%; DT40 TDP1 CPT: 18µM*; 12-LOX inh: 0%; IL1B secr inh: -23; HT1080-NT tox: -4%

Results for CCOC(=O)c1cnc2ccc(OC(F)(F)F)cc2c1Nc1ccccc1C(=O)O ?
TDP1 cell noCPT: 15µM*; DT40 TDP1 CPT: inconclusive; 12-LOX inh: 0%

What do the screens show for `OCC1(CNCC2CCCC2)C[C@@H](O)[C@@H](O)C1` (stereo partly specified)?
12-LOX inh: 69%[176 µM]

What do the screens show for `Cc1c(Cl)cccc1NC(=O)NCCOCCn1c(=O)oc2ccccc21`?
TDP1 cell noCPT: 7.3µM*; DT40 TDP1 CPT: 8.2µM*; 12-LOX inh: -9%

What do the screens show for `COc1ccc(C(=O)N2CCC3(CC2)NC(=O)N(c2cccc(F)c2)N3)cc1F`?
12-LOX inh: 2µM*

Results for CCN(CC)CCCNc1nc2cc(OC)c(OC)cc2c2nc(-c3cccnc3)nn12 ?
TDP1 cell noCPT: 13µM*; HT1080 IDH1KD tx: -1%; DT40 TDP1 CPT: 15µM*; 12-LOX inh: 24%; IL1B secr inh: -90*; HT1080-NT tox: -3%

Results for CCOC(=O)c1ccc(NC(=O)Cc2coc3cc4c(cc23)CCC4)cc1 ?
TDP1 cell noCPT: inconclusive; HT1080 IDH1KD tx: -11%; DT40 TDP1 CPT: inconclusive; 12-LOX inh: -13%; IL1B secr inh: 12; HT1080-NT tox: -7%

Results for N#Cc1ccc(-c2cccs2)nc1SCc1cccnc1 ?
TDP1 cell noCPT: 0.41µM*; HT1080 IDH1KD tx: inconclusive; DT40 TDP1 CPT: 0.52µM*; 12-LOX inh: inconclusive; IL1B secr inh: 93; HT1080-NT tox: inconclusive

What do the screens show for `COc1ccc(Br)cc1CNC(=O)c1ccc2nc(C(C)C)oc2c1`?
TDP1 cell noCPT: -22%; DT40 TDP1 CPT: 0%; 12-LOX inh: -14%

How did COc1ccc(CCn2c(=N)c(S(=O)(=O)c3ccccc3)cc3c(=O)n4ccccc4nc32)cc1 do in these assays?
TDP1 cell noCPT: inconclusive; HT1080 IDH1KD tx: 1%; DT40 TDP1 CPT: -16%; 12-LOX inh: 1%; IL1B secr inh: -11; HT1080-NT tox: 1%

How did CCOc1ccc(C(=O)NCCn2cc(SCC(=O)Nc3ccc4c(c3)OCCO4)c3ccccc32)cc1 do in these assays?
TDP1 cell noCPT: inconclusive; DT40 TDP1 CPT: inconclusive; 12-LOX inh: -11%

Results for Cc1cccc(C)c1-n1nnnc1-c1nc2cc3ccccc3cc2[nH]c1=O ?
TDP1 cell noCPT: 0.73µM*; HT1080 IDH1KD tx: 0.37µM*; DT40 TDP1 CPT: 0.52µM*; 12-LOX inh: inconclusive; IL1B secr inh: 8; HT1080-NT tox: 0.65µM*

What do the screens show for `CCc1cccc(CC)c1NC(=O)C1CCN(C(=O)c2ccco2)CC1`?
TDP1 cell noCPT: 0%; HT1080 IDH1KD tx: 17%; DT40 TDP1 CPT: 1%; 12-LOX inh: inconclusive; IL1B secr inh: -5; HT1080-NT tox: 21%

What do the screens show for `C(=Cc1nc2ccccc2o1)c1ccc2c(c1)OCO2`?
TDP1 cell noCPT: inconclusive; HT1080 IDH1KD tx: inconclusive; DT40 TDP1 CPT: -12%; 12-LOX inh: 1%; IL1B secr inh: 19; HT1080-NT tox: -25%

What do the screens show for `Nc1nc2c(s1)C(c1ccc(Br)cc1)CC(=O)N2` (stereo unspecified)?
12-LOX inh: 27%

What do the screens show for `COC(=O)N1CCC2(CC1)CN(C(=O)Nc1cccc(F)c1)C2`?
TDP1 cell noCPT: -14%; DT40 TDP1 CPT: -5%; 12-LOX inh: 12%[57.4 µM]
